40 molecules from PubChem BioAssay (NCI) can be followed below.

Molecules are shown by their SMILES. About 83,000 compounds went through this panel and 20% of them were active in at least one assay; those are over-represented in the sample as a whole.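 Interpretation: 100, growth as untreated; towards 0, rising growth inhibition; 0, no net growth; 0 to -100, cell death. Compounds scoring below 10 were considered active.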 Values without a mark were called inactive. Active and inactive are the calls of the source.

The test concerns MDA-MB-468 breast. Description: NCI-60 one-dose screen, 48 h (100 = growth as untreated, 0 = no growth, -100 = all killed). As to conditions: 10 µM unless noted. Here is the method: Growth inhibition of the MDA-MB-468 human Breast tumor cell line is measured as a screen for anti-cancer activity. Cells are grown in 96 well plates and exposed to the test compound for 48 hours. Compounds are tested at a single concentration, which is 10^-5 M for most compounds. The reported endpoint is percent growth (GI% or GIPRCNT), where numbers from 0 - 100% represent growth inhibition, and numbers from -100% - 0 represent cell death. For example, a value of 40 represents 60% growth inhibition. A value of 0 means no net growth occurred over the course of the experiment. A value of -40 indicates 40% of cells at the beginning of the experiment died by the end of the experiment. A value of -100 means all cells are dead at the end of the experiment.
NCI-60 Human Tumor Cell Lines Screen was performed using the standard one-dose NCI protocol, which is described in more detail at https://dtp.cancer.gov/discovery_development/nci-60/default.htm.
Compounds with GIPRCNT values below 10 were considered active. Activity score was based on GIPRCNT using the following formula: […]
Score is 0 for GIPRCNT values of 100 or above, 50 for GIPRCNT values of 0, and 100 for GIPRCNT values of -100.
Take `CC1[C@H]2[C@H](C[C@H]3[C@@H]4CC=C5c6sc(Nc7ccccc7F)nc6CC[C@]5(C)[C@H]4CC[C@@]32C)O[C@]12CC[C@@H](C)CO2` (stereo not given in full): the growth is -63.1% (active).
Next, `NS(=O)(=O)c1ccc(-n2cc(-c3cccc(NC(=O)c4cc(Cl)cc(Cl)c4)c3)nn2)cc1`: 72.8%; `CC(=O)c1c(N)c(C#N)cn1-c1ccc(Cl)cc1Cl`: 97.1%.
For `Cc1cc(=O)oc2cc(OCCOc3ccc(/C=C/C(=O)Nc4ccccc4N)cc3)ccc12` the value was -45% (active).
With `CCCCCCCCc1ccc(C(=O)Nc2cccc(P(=O)(O)O)c2)cc1`, the growth is 88.7%.
Next, `C#CCOc1cc(N(CC)CC)ccc1C(C(=O)NC(C)(C)C)N(C(=O)C1CCc2cc(F)ccc2O1)c1ccc(F)c(Cl)c1` (stereo not given): 37.6%.
For `N#Cc1ccc(C(=O)Nn2c(N)cc3ccccc3c2=O)cc1` the value was 76.4%.
For `OCC1(CCCc2ccccc2)CCCN(c2nccc3ccccc23)C1` (stereo not given) the value was -15.8% (active).
In the case of `COc1ccc(-c2c(Nn3cnnn3)no[n+]2[O-])cc1`, the growth is 46.3%.
Next, `O=C(Nc1cccc(-n2cnc3cc(-c4ccc(O)cc4)ccc32)c1)C1CC1`: 21%.
As for `COc1ccc2cc([C@H](C)C(=O)N/N=C/c3ccc(Br)cc3)ccc2c1`, the growth was 100%.
Next, `CCCCCCCCc1ccc(S(=O)(=O)Nc2ccc(CC)cc2C(=O)O)cc1`: 82.2%; `CSc1ccc(NC(=O)c2ccc3nnn(/C(C#N)=C/c4ccccn4)c3c2)cc1`: -71.3% (active).
For `CN1CCN(c2ccc(C(=O)/C=C/c3ccc(Br)cc3)cc2)CC1` the value was -1.53% (active); for `COc1c(F)ccc(C(=O)Nc2ccc3nc(NC(=O)C4CCCN(S(=O)(=O)c5ccc(C#N)cc5)C4)sc3c2)c1F` (stereo not given), 86.2%; for `CN(C)CCCNC(=O)c1cc(NC(=O)c2cc(NC(=O)c3ccc(C#Cc4ccccc4)cc3)cn2C)cn1C`, -93.8% (active).
For `COc1ccc(-c2nnc3ccc(N/N=C/c4ccc(C)cc4)nn23)cc1` the value was 89.4%.
As for `C#CCOc1ccc(/C=N/Nc2nc(-c3ccc(F)cc3)cs2)cc1OC`, the growth was 51.3%.
Consider `COc1ccc(C(=O)/C=C/c2c(F)cccc2Cl)cc1S(N)(=O)=O`, for which the growth was -3.57% (active).
For `COc1ccc2c(c1)c(-c1cc(N)n3nc(-c4cn(C)c5ccccc45)cc3n1)cn2C` the value was -34.6% (active); for `COc1cc2c(c(OC)c1OC)C(=O)CC(c1cccc(NC(=O)c3cccc([N+](=O)[O-])c3)c1)O2` (stereo not given), 8.62% (active); for `Cc1sc(C(NC(=O)OCCn2c([N+](=O)[O-])cnc2C)C(F)(F)Cl)nc1-c1ccc(OC(F)(F)F)cc1` (stereo not given), -93.4% (active).
Turning to `Cc1cc2nc3c4ccccc4n(CC4=NCCN4)c3nc2cc1C`, the growth was -57.3% (active).
Regarding `COC(OC)C1=C(C)OC(N)=C(C#N)C12C(=O)Nc1ccccc12` (stereo not given), the growth was 85.9%.
Next, `Cc1ccc([C@H]2C(C(=O)c3ccc(Cl)cc3)C3(N[C@@H]2c2ccccc2)C(=O)Nc2ccc(Br)cc23)cc1` (stereo not given in full): 59.5%.
Next, `C=C1CC[C@@H]2[C@]3(C)COC(c4cn[nH]c4-c4ccc(OC)cc4)O[C@@H]3CC[C@@]2(C)[C@@H]1C/C=C1/C(=O)OCC1O` (stereo not given in full): -7.84% (active); `COc1ccc(-c2nnc3ccc(N/N=C/c4ccc(O)cc4)nn23)cc1`: 48.2%.
Next, `C=C1CC[C@@H]2[C@]3(C)COC(c4cn[nH]c4-c4ccccc4)O[C@@H]3CC[C@@]2(C)[C@@H]1C/C=C1/C(=O)OCC1O` (stereo not given in full): -37% (active); `COC(=O)C[C@](O)(CCCC(C)(C)O)C(=O)O[C@H]1C(OC)=C[C@@]23CCCN2CCc2cc4c(cc2[C@@H]13)OCO4`: -36.6% (active).
With `COc1cc(OC)cc(-c2cc3ccc(N(C)C)cc3c(=O)[nH]2)c1`, the growth was 40.2%.
As to `C=C1CC[C@@H]2[C@]3(C)COC(c4cn[nH]c4-c4ccc(Br)cc4)O[C@@H]3CC[C@@]2(C)[C@@H]1C/C=C1/C(=O)OCC1O` (stereo not given in full), the growth was -85.9% (active).
Next, `Cc1cccc(Nc2nc3ccccc3nc2/C=C/c2ccc(F)cc2)c1`: 90%.
Turning to `COc1cc(/C=C2\C(=N)N=C(SCc3nc4ccccc4[nH]3)NC2=O)ccc1O`, the growth is 106%.
Next, `CC1(C)CC[C@]2(C(=O)Nc3ccc(Br)cc3)CC[C@]3(C)C(=CCC4[C@@]5(C)C[C@@H](O)[C@H](O)[C@@](C)(CO)C5CC[C@]43C)C2C1` (stereo not given in full): -3.95% (active).
Next, `COc1ccc(C(SCCNCc2cc(N(C)C)ccn2)(c2ccccc2)c2ccccc2)cc1`: -58.2% (active).
In the case of `O=C(N=Nc1c(O)[nH]c2ccc(Cl)cc12)c1ccc2nc(-c3ccccc3)[nH]c2c1`, the growth was -31.3% (active).
With `COc1cc(/C=C/C(=O)c2ccc(C)cc2)ccc1Oc1nc(Nc2ccc(F)cc2)nc(N(C)C)n1`, the growth was 40.1%.
Next, `CCOC(=O)/C=C/c1cccc2c1C(=O)NC(C)(c1cc3cc(Cl)ccc3oc1=O)N2` (stereo not given): 3.88% (active).
For `OCNc1ccc(-n2cnc3cc(-c4ccc(O)cc4)ccc32)cc1C(F)(F)F`, the growth is 27.7%.
For `CCCCCCn1c(O)c(N=Nc2nc(-c3cc4ccccc4oc3=O)cs2)c2ccccc21` the value was 45.3%.
